Results filed as inconclusive are left out. Where a call stands in place of a potency, no number is given. Calls of active or inactive are those of the source. Unless noted, calls follow the shape of the dose curve; as a rule, active = well fitted curve in the direction sought with a large enough effect in the repeat runs; inconclusive = weak or mixed curves; inactive = no such curve, though single readings can be large; an effect the other way counts as inactive or inconclusive.
Columns and labels:
[1] = qHTS assay to identify small molecule antagonists of the estrogen receptor beta (ER-beta) signaling pathway - cell viability counter screen (AID 1259382); also: series mostly up to about 92 µM; nearly all actives have a fitted effect of over 55% in size
Outline: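 Agonist-stimulated (1nM E2) ER-beta-UAS-bla HEK293T cells are incubated with library compounds for 16 hr at 37C. Cell viability is then assessed in the reporter-assay wells by adding CellTiter-Glo and reading luminescence after 30 min.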

[2] = target: Estrogen receptor (Homo sapiens) (UniProt P03372); experiment: qHTS assay to identify small molecule agonists of the estrogen receptor alpha (ER-alpha) signaling pathway in the presence of an antagonist (AID 1259383; calls by dose curve; also: top concentration of the series differs between compounds; nearly all actives have a fitted effect of over 15% in size)
Chain of Estrogen receptor (Homo sapiens) (P03372 whole entry, looked up): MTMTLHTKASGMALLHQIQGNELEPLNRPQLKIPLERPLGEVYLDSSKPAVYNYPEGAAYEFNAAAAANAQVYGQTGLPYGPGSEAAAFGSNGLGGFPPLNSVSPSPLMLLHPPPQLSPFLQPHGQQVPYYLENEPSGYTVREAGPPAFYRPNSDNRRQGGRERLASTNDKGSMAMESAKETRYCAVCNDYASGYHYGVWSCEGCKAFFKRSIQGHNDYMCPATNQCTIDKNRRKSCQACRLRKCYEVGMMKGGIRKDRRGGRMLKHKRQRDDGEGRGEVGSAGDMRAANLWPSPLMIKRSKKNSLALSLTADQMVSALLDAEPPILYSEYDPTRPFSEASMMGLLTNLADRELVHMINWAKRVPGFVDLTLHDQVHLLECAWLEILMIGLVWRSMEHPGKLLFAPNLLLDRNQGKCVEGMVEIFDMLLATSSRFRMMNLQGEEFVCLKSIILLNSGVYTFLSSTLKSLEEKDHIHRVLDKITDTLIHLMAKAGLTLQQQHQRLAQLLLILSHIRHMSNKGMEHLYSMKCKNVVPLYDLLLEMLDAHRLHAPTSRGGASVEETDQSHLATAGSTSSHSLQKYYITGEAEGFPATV
Outline: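 Using VM7Luc4E2 cells seeded 24hr before treatment, antagonist ICI-182,780 (10.0nM final) was added, followed by compounds at 15 concentrations. Plates incubated 22hr; ONE-Glo luminescence quantified reporter activity.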

[3] = qHTS assay to identify small molecule agonists of the estrogen receptor alpha (ER-alpha) signaling pathway in the presence of an antagonist - cell viability counter screen (AID 1259386);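 also: series mostly up to about 92 µM; cells exposed to compounds for 22 h at 37 °C before the viability read; nearly all actives have a fitted effect of over 30% in size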
Outline: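 ICI-182,780 at 10.0nM final accompanies the compound titration (15 concentrations, 22hr, 37C) on VM7Luc4E2 cells. The CellTiter-Fluor fluorescence readout runs in the same wells as the luciferase assay.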

[4] = target: Progesterone receptor (Homo sapiens) (UniProt P06401); experiment: qHTS assay to identify small molecule agonists of the progesterone receptor (PR) signaling pathway (AID 1346784; calls by dose curve; also: nearly all actives have a fitted effect of over 30% in size; also: potency is read from the fitted curve at half-maximal effect)
Chain of Progesterone receptor (Homo sapiens) (P06401 whole entry, looked up): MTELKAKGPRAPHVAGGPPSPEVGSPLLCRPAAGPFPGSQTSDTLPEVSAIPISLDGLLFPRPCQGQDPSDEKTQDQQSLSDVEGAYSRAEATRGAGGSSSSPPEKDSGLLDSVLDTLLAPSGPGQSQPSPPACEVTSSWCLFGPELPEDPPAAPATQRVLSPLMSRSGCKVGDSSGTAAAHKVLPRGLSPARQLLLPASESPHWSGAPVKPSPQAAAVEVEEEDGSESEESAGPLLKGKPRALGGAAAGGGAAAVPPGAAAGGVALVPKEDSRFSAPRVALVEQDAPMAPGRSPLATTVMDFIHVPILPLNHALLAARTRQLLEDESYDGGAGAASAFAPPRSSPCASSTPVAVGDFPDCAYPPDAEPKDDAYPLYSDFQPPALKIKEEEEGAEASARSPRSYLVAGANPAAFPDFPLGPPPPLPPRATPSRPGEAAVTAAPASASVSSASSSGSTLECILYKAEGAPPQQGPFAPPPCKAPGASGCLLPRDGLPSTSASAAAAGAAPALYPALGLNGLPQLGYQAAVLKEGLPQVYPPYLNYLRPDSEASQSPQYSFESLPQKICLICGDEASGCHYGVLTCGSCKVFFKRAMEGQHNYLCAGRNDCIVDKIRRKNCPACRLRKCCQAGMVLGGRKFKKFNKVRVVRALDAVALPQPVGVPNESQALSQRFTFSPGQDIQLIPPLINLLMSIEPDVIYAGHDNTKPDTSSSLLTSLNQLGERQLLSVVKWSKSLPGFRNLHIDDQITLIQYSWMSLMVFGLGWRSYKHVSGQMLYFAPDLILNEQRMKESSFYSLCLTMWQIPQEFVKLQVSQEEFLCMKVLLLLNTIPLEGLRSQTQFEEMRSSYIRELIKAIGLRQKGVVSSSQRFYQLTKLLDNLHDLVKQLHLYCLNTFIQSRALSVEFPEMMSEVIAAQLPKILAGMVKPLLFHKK
Outline: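 Seed PR-UAS-bla HEK 293T cells (2% charcoal-stripped FBS), incubate 6 hr at 37C; add compounds in DMSO, 16 hr at 37C; add LiveBLAzer B/G substrate, 2 hr RT; read fluorescence intensity.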

[5] = target: Progesterone receptor (Homo sapiens) (UniProt P06401); experiment: qHTS assay to identify small molecule antagonists of the progesterone receptor (PR) signaling pathway (AID 1346795; active = well fitted inhibition curve with a large enough effect in the signal ratio in the repeat runs, not every such curve was filed as active; the % refers to the signal ratio; also: potency is read from the fitted curve at half-maximal effect)
Outline: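 Screening used a GripTite HEK293T line with PR-responsive UAS-beta-lactamase. Cells were challenged with compound in the presence of 1 nM R5020 final for 16 hr at 37C; B/G FRET substrate, 2 hr room temperature, fluorescence.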

[6] = qHTS assay to identify small molecule antagonists of the progesterone receptor (PR) signaling pathway - cell viability counter screen (AID 1346798); also: series mostly up to about 92 µM; nearly all actives have a fitted effect of over 50% in size
Outline: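 Measures cytotoxicity in parallel with the PR antagonist reporter read: HEK293T PR-UAS-bla cells get compound and R5020 for 16 hr, and remaining viable cells are quantified by CellTiter-Glo luminescence.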

[7] = qHTS assay to identify small molecule agonists of the progesterone receptor (PR) signaling pathway - cell viability counter screen (AID 1346799; calls by dose curve; also: nearly all actives have a fitted effect of over 45% in size)
Outline: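 Using the same plates as the PR reporter screen, HEK293T PR-UAS-bla cells received compounds for 16 hr at 37C and were then lysed with CellTiter-Glo; luminescence was read 30 min later at room temperature.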

[8] = qHTS assay to identify small molecule antagonists of the TGF-beta/Smad signaling pathway - cell viability counter screen (AID 1346824); also: nearly all actives have a fitted effect of over 50% in size
Outline: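 SBE-bla HEK 293T cells, incubated overnight, then compound plus 0.25 ng/mL TGF-beta1 (stock added) for 5 hr at 37 C. Viability was read in the same wells by CellTiter-Glo luminescence after 30 min at room temperature.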

[9] = target: Thyrotropin receptor (Homo sapiens) (UniProt P16473); experiment: qHTS assay to identify small molecule antagonists of the thyroid stimulating hormone receptor (TSHR) signaling pathway (AID 1259385; calls by dose curve; also: nearly all actives have a fitted effect of over 20% in size)
Chain of Thyrotropin receptor (Homo sapiens) (P16473 whole entry, looked up): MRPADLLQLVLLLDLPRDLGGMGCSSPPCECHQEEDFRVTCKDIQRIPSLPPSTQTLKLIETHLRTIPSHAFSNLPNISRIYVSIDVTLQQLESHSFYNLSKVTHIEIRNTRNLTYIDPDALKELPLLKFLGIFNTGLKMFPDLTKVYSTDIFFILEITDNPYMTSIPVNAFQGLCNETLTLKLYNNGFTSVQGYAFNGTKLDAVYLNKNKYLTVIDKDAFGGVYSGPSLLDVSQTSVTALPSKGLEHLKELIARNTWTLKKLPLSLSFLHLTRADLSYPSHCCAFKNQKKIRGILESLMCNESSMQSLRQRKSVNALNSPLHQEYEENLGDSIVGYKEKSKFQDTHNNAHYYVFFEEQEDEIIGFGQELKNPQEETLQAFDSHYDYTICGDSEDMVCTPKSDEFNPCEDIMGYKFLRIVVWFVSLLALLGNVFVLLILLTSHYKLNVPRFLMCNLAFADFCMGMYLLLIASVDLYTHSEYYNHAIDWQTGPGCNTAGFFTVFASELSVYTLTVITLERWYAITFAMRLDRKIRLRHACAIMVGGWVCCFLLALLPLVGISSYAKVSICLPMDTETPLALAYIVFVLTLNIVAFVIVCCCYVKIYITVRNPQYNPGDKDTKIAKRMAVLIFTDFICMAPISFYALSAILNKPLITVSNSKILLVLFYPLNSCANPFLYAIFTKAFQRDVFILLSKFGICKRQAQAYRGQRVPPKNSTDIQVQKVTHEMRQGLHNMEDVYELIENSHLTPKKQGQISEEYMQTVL
Outline: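 TSHR-HEK293 cells (800/well) plated 18 h, then compounds with Ro20-1724 and TSH at 1.5 ng/mL final, 30 min at room temperature. cAMP quantified by HTRF (cAMP-d2/anti-cAMP-cryptate, 1 h); 15 concentrations in triplicate.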

[10] = qHTS assay to identify small molecule agonists or antagonists of the thyroid stimulating hormone receptor (TSHR) signaling pathway - wild type cell line counter screen (AID 1259384; calls by dose curve)
Outline: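 Wild-type Hek293 cells, 800/well, 18 h at 37C, then compound with Ro20-1724 for 30 min RT. cAMP by HTRF (cAMP-d2/anti-cAMP cryptate), 1 h RT, fluorescence read. 15 concentrations, triplicates.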

Compound	outcome [1]	Potency [2]	outcome [3]	Potency [4]	Potency [5]	outcome [6]	Potency [7]	outcome [8]	outcome [9]	outcome [10]
N#Cc1cc(NC(=O)C(=O)O)c(Cl)c(NC(=O)C(=O)O)c1	inactive	inactive	inactive	inactive	inactive	inactive	inactive	inactive	–	–
CC(C)c1cc(C(C)C)cc(C(C)C)c1	inactive	inactive	inactive	inactive	inactive	inactive	inactive	inactive	–	–
CCOC(=O)c1ccc(N(C)C)cc1	inactive	inactive	inactive	inactive	inactive	inactive	inactive	inactive	–	–
C=CCOC(=O)CCCCCCCC	inactive	inactive	inactive	inactive	inactive	inactive	inactive	inactive	–	–
Cc1ccccc1OCC(=O)O	inactive	inactive	inactive	inactive	inactive	inactive	inactive	inactive	–	–
CC(O)C(CO)C(C)O (stereo not drawn)	inactive	inactive	inactive	inactive	inactive	–	inactive	inactive	inactive	–
N#Cc1ccccc1C#N	inactive	inactive	inactive	inactive	inactive	inactive	inactive	inactive	–	–
CC(C)(C)c1ccc(N)cc1	inactive	inactive	inactive	inactive	inactive	inactive	inactive	inactive	–	–
CN(C)CCc1c[nH]c2ccc(CS(=O)(=O)N3CCCC3)cc12	inactive	inactive	inactive	inactive	inactive	inactive	inactive	inactive	–	–
CC(=O)OC1CCC(C(C)(C)C)CC1 (stereo not drawn)	inactive	inactive	inactive	inactive	inactive	inactive	inactive	inactive	–	–
Cc1ccc(NC(N)=O)cc1	inactive	inactive	inactive	inactive	inactive	inactive	inactive	inactive	–	–
CCCCNCC	inactive	–	inactive	inactive	inactive	inactive	inactive	inactive	inactive	inactive
COC(=O)c1c(C)cc(O)c(C)c1O	inactive	inactive	inactive	inactive	19.3 µM (active)	inactive	–	inactive	–	–
C=CCON/C(CCC)=C1\C(=O)CC(C)(C)C(C(=O)OC)=C1O	inactive	–	inactive	inactive	inactive	inactive	inactive	inactive	inactive	inactive
C=CCN(CC=C)CC=C	inactive	–	inactive	inactive	inactive	inactive	inactive	inactive	inactive	inactive
CCO/C=C1\N=C(c2ccccc2)OC1=O	inactive	–	inactive	inactive	inactive	inactive	inactive	inactive	inactive	inactive
CC(CC(=O)Cl)CC(C)(C)C (stereo not drawn)	inactive	–	inactive	12.3 µM (active)	inactive	inactive	–	–	inactive	inactive

Reference: PubChem BioAssay (Tox21)
